The values below come from PubChem BioAssay (NCI).

This is part of a sample that, as a whole, favours compounds with a hit. Of some 83,000 tested, about 20% had one in any assay.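 Single-dose data. Exposure time 48 hours. Values below 10 considered active.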 Values without a mark were called inactive. Active and inactive are the calls of the source.

Assay in all cases: NCI-60 one-dose screen, 48 h (100 = growth as untreated, 0 = no growth, -100 = all killed)
Common to all, as to details: 10 µM

Assay [1] deals with DU-145 prostate.
The test system of assay [2] is K-562 leukemia.
Assay [3] has as its system MALME-3M melanoma.
The test system of assay [4] is MDA-MB-231 breast.
The test system of assay [5] is RXF 393 renal.
The subject of assay [6] is SF-268 CNS.
The test system of assay [7] is SF-295 CNS.
Assay [8] has as its system SF-539 CNS.
The subject of assay [9] is UACC-257 melanoma.
Assay [10] concerns M14 melanoma.
Assay [11] has as its system HCT-15 colon.
The test system of assay [12] is HT29 colon.
Assay [13] deals with SNB-75 CNS.
Assay [14] concerns SNB-19 CNS.
Assay [15] has as its system U251 CNS.
Assay [16] deals with PC-3 prostate.
Assay [17] concerns SK-MEL-5 melanoma.
Assay [18] relates to UACC-62 melanoma.
Assay [19] relates to LOX IMVI melanoma.
In assay [20] the test system is SK-MEL-28 melanoma.

`Cn1c([N+](=O)[O-])cnc1C=C1C(=O)c2ccccc2C1=O`: the growth was 46.5% in [1]; 15.8% in [2]; 42.5% in assay [3]; 45.6% in assay [4]; 4.59% (active) in assay [5]; 17.7% in assay [6]. For the same compound, the growth was 110% in assay [7]; 17.7% in assay [8]; 37.4% in [9]; 19.3% in assay [10]; 23.2% in assay [11]; 56.1% in assay [12]. The growth was 51% in assay [13]; 85.1% in assay [14]; 57.2% in assay [15]; 60.1% in assay [16]; 42.6% in assay [17]; 17.5% in [18]. The growth in [19] was 21.7%; in assay [20], 39.2%.
With `O=C1/C(=C/c2ccc([N+](=O)[O-])s2)Oc2ccc(Cl)cc21`, the growth in assay [1] was -73.5% (active); in assay [2] it was -11.2% (active); in [3], -56.8% (active); in assay [4] it was -57% (active); in assay [5] it was -63.9% (active); in assay [6], -57.9% (active). Further, the growth in assay [7] was -16.2% (active); in [8], -91.3% (active); in [9] it was -54.5% (active); in assay [10], -44.4% (active); in assay [11], -40% (active); in assay [12] it was -36.1% (active). The growth in assay [13] is -15% (active); in assay [14] it was 7.13% (active); in assay [15], -65.4% (active); in [16], -48% (active); in assay [17], -88.7% (active); in assay [18], -82.4% (active). The growth in assay [19] is -70.1% (active); in assay [20], -56.8% (active).
On to `O=C(Nc1ccc(OCc2nnc(-c3ccccc3)o2)c(F)c1)Nc1ccc(Cl)c(Cl)c1`, for which the growth in [1] was 64.1%; in assay [2], 34.4%; in [3], 57.8%; in assay [4], 64.5%; in assay [5] it was 56.3%; in assay [6] it was 80.7%. Further, the growth in assay [7] was 39.4%; in assay [8], 75.5%; in assay [9] it was 59.9%; in [10], 70.4%; in [11], 49.4%; in [12] it was 53%. Besides, the growth is 66.4% in assay [13]; 59.9% in [14]; 50.5% in [15]; 55.6% in assay [16]; 65.9% in [17]; 58% in [18]. Moreover, the growth in assay [19] was 54.8%; in assay [20], 73%.
In the case of `COc1cc(CSc2nc3ccc(C)cc3c(=O)n2-c2ccccc2)cc(OC)c1OC`, the growth in assay [1] was 29.8%; in assay [2], 10.4%; in assay [3], 42.5%; in assay [4], 38%; in assay [5] it was 14.2%; in [6], 47.5%. Besides, the growth in assay [7] was 32.8%; in assay [8], 3.56% (active); in assay [9] it was 50.2%; in assay [10], 17.2%; in [11], 30.1%; in [12] it was 14.3%. Also, the growth in assay [13] was -7.55% (active); in [14], 57.2%; in [15], 38.5%; in assay [16], 49.1%; in [17], 20%; in assay [18] it was 20.8%. Besides, the growth in [19] is 36%; in assay [20], 52%.
In the case of `Cc1nc2cc(-n3c(-c4ccc(F)cc4)nc4ccccc4c3=O)ccc2n1Cc1ccccc1`, the growth in assay [1] was 20.8%; in assay [2], 8.27% (active); in [3], -45.1% (active); in [4] it was -25.5% (active); in assay [5], -31.3% (active); in assay [6], 8.04% (active). The growth in [7] is 47.1%; in assay [8] it was -72.6% (active); in [9], -18% (active); in assay [10] it was 3.21% (active); in assay [11], 3.41% (active); in assay [12], -23.8% (active). In addition, the growth in assay [13] is 6.2% (active); in assay [14] it was 37.9%; in [15] it was 9.65% (active); in assay [16], 9.75% (active); in assay [17] it was -77% (active); in assay [18], 0.751% (active). The growth in assay [19] was 6.97% (active); in [20], -60.3% (active).
For `Fc1cc(-c2ncc(-c3cc(F)c(F)c(F)c3)c(NC3CCCCCC3)n2)cc(F)c1F`, the growth in [1] is 105%; in [2], 101%; in [3], 140%; in assay [4], 104%; in assay [5], 96.1%; in assay [6], 107%. Further, the growth in assay [7] was 90.1%; in [8], 105%; in [9], 87.6%; in [10] it was 109%; in [11], 97%; in [12], 115%. Further, the growth was 85.7% in [13]; 99.7% in assay [14]; 83.4% in assay [15]; 90.6% in [16]; 98.1% in [17]; 89.4% in [18]. The figures for the growth in assay [19] and in [20] were 102% and 98.4%, respectively.
For the compound `CCOC(=O)CSC(=S)SCC(=O)OCC`, the growth in assay [1] is 107%; in assay [2] it was 95.6%; in assay [3] it was 98%; in assay [4], 118%; in [5] it was 109%; in assay [6], 113%. Besides, the growth in [7] is 103%; in assay [8], 94.1%; in [9], 82.8%; in assay [10], 97.9%; in assay [11], 94.6%; in assay [12], 99.8%. Moreover, the growth was 83.1% in [13]; 105% in assay [14]; 104% in assay [15]; 103% in assay [16]; 106% in assay [17]; 101% in [18]. Moreover, the figures for the growth in assay [19] and in assay [20] were 98.6% and 97.7%, respectively.
